# Reference: paper PMC7862700, “An all-to-all approach to the identification of sequence-specific readers for epigenetic DNA modifications on cytosine”
# Key:
# Assay in all cases: DAPPL (digital affinity profiling via proximity ligation, sequencing); 10 mM Tris-HCl pH 7.5, 50 mM NaCl, 1 mM DTT, 4% glycerol, room temperature, 30 min; GST-TFs on glutathione beads, 16-mer random dsDNA library, 0.1% formaldehyde crosslink after washing; high values mean tight binding
# [1] = molecular target: T1, FEV (Homo sapiens, UniProt Q99581 1-238); details: protein: recombinant; tags: N-terminal GST; dsDNA, one strand shown
# T1 sequence: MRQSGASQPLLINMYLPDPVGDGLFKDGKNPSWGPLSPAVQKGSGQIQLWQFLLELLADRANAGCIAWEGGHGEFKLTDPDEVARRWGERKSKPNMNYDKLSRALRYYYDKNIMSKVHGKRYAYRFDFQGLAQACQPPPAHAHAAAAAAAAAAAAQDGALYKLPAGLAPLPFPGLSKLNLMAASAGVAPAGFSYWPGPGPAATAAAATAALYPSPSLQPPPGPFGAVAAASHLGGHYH
# How it was run: (§1)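 GST fusions of human transcription factors were expressed in yeast and captured with glutathione beads. Once given DNA barcodes and pooled alongside a tag-only sample, they were incubated for 30 min at room temperature with 200 nmole of a random double-stranded 16-mer DNA library in Tris/NaCl/DTT/glycerol buffer, then washed, crosslinked (0.1% formaldehyde), proximity-ligated, PCR-amplified and sequenced on an Illumina NextSeq500. The binding signal of each hexamer is its read frequency for a factor divided by its frequency for the tag-only sample.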
# [2] = molecular target: ETV5 (Homo sapiens, UniProt P41161 1-510); details: protein: recombinant; tags: N-terminal GST; dsDNA, one strand shown
# Sequence of ETV5 (P41161 whole entry): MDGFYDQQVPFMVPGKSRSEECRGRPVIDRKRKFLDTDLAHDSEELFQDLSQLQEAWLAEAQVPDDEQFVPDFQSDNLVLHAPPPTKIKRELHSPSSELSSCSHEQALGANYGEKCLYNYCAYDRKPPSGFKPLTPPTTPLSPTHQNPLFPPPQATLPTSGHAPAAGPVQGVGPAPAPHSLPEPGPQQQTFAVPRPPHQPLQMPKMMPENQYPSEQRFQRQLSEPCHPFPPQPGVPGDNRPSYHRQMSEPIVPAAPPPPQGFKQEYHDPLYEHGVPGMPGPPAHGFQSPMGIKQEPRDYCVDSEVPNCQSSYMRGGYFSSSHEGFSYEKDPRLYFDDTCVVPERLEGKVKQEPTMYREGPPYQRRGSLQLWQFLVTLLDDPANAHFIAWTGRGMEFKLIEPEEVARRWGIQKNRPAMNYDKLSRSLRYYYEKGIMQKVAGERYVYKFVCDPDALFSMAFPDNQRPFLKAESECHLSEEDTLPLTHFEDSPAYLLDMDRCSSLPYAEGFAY
# How it was run: as §1
# [3] = molecular target: HSF1 (Homo sapiens, UniProt Q00613 1-529); details: protein: recombinant; tags: N-terminal GST; chain copies: 3; dsDNA, one strand shown
# Sequence of HSF1 (Q00613 whole entry): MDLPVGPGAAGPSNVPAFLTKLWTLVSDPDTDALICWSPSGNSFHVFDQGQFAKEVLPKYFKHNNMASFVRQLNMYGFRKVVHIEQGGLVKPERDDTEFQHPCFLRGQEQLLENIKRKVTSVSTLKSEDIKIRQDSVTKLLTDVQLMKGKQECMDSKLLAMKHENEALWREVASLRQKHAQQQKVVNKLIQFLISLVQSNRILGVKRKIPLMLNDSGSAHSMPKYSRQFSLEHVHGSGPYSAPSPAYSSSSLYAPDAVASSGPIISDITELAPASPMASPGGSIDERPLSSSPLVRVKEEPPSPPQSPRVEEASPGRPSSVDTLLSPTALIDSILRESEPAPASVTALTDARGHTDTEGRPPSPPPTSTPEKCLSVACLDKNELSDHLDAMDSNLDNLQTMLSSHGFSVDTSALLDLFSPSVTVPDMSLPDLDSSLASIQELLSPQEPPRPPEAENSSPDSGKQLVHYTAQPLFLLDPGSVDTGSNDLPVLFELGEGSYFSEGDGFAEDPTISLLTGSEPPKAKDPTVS
# How it was run: as §1
# [4] = molecular target: T2, SPIC (Homo sapiens, UniProt Q8N5J4 1-248); details: protein: recombinant; tags: N-terminal GST; dsDNA, one strand shown
# T2 sequence: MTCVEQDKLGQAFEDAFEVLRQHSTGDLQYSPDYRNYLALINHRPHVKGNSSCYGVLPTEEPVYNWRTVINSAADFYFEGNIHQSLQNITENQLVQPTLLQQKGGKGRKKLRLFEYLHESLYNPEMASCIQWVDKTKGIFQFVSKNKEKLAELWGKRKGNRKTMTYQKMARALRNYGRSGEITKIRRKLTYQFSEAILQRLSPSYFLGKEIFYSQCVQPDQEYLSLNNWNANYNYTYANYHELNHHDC
# How it was run: as §1
# [5] = molecular target: ELF4 (Homo sapiens, UniProt Q99607 1-663); details: protein: recombinant; tags: N-terminal GST; dsDNA, one strand shown
# Sequence of ELF4 (Q99607 whole entry): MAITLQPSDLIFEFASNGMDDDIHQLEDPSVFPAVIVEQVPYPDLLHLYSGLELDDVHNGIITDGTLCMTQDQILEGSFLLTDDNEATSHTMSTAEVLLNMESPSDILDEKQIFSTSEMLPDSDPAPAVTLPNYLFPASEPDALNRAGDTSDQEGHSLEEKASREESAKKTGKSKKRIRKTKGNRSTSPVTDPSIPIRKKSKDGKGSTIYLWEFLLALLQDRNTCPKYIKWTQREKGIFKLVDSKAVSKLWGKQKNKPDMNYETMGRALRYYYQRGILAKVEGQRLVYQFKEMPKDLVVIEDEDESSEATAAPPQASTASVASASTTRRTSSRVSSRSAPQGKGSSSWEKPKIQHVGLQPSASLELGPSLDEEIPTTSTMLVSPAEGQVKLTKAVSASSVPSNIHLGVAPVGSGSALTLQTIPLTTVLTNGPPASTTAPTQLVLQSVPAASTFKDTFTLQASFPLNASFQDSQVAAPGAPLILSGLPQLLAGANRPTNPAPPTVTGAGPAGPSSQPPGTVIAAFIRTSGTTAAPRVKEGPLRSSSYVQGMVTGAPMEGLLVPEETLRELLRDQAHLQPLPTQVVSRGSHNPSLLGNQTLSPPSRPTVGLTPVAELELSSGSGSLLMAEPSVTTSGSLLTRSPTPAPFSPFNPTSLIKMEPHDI
# How it was run: as §1
# [6] = molecular target: T3, ELK4 (Homo sapiens, UniProt P28324-2 1-405); details: protein: recombinant; tags: N-terminal GST; dsDNA, one strand shown
# T3 sequence: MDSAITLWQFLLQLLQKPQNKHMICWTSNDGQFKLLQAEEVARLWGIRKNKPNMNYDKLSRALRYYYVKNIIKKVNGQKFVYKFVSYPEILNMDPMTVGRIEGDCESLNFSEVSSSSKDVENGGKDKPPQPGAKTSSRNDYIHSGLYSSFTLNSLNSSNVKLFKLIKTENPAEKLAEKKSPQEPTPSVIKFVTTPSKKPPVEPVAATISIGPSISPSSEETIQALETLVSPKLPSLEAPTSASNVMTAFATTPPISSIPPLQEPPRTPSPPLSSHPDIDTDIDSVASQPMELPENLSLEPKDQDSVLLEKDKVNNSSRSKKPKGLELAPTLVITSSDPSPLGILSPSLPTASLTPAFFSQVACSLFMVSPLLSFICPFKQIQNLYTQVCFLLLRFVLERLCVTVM
# How it was run: as §1
# [7] = molecular target: T4, ETV2 (Homo sapiens, UniProt O00321 1-342); details: protein: recombinant; tags: N-terminal GST; dsDNA, one strand shown
# T4 sequence: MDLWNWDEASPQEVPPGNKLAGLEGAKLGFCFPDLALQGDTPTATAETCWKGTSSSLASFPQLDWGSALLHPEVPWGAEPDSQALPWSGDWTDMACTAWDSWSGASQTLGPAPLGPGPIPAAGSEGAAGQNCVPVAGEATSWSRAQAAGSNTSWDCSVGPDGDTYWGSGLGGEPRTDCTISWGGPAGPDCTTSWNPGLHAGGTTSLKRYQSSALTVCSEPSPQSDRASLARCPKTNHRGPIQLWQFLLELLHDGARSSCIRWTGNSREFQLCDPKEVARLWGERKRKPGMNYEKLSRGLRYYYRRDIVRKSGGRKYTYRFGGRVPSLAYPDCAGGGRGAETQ
# How it was run: as §1
# [8] = molecular target: T5, ELF3 (Homo sapiens, UniProt P78545 1-371); details: protein: recombinant; tags: N-terminal GST; dsDNA, one strand shown
# T5 sequence: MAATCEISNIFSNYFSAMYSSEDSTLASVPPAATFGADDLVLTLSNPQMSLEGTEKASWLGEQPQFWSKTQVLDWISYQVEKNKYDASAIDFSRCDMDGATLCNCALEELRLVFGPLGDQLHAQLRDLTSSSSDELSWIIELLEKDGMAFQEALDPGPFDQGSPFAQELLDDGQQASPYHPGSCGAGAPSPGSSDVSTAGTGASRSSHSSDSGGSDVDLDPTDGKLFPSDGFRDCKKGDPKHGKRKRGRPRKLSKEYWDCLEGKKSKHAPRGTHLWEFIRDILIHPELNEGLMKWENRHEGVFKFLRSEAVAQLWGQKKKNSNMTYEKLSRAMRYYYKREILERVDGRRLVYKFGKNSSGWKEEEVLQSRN
# How it was run: as §1
# [9] = molecular target: CRX (Homo sapiens, UniProt O43186 1-299); details: protein: recombinant; tags: N-terminal GST; dsDNA, one strand shown
# Sequence of CRX (O43186 whole entry): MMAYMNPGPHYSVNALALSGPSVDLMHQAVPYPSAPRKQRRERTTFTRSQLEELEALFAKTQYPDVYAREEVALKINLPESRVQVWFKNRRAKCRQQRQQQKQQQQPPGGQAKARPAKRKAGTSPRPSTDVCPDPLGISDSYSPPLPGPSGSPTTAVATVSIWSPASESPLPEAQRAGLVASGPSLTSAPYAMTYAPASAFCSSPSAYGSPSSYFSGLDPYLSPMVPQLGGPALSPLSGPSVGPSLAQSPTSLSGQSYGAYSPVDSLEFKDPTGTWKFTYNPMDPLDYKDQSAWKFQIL
# How it was run: as §1
# [10] = molecular target: ETV1 (Homo sapiens, UniProt P50549 1-477); details: protein: recombinant; tags: N-terminal GST; dsDNA, one strand shown
# Sequence of ETV1 (P50549 whole entry): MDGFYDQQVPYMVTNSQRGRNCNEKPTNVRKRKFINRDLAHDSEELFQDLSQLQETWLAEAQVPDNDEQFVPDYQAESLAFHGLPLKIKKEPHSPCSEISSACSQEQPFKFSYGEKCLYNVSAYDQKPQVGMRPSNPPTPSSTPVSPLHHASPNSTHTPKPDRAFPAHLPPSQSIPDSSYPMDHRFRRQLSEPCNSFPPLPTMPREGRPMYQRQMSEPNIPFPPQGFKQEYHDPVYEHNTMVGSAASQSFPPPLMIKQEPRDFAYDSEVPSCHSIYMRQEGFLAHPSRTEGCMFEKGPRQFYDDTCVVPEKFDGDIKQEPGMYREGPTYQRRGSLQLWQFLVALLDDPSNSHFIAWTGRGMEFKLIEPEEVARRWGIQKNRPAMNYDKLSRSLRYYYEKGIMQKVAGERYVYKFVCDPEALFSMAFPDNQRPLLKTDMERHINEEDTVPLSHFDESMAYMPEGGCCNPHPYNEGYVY
# How it was run: as §1
sequence,measurement,setting,value
TTGTCC,binding signal,[1],"1.34 fold enrichment (6-mer frequency, TF over GST control)"
same,binding signal,[2],"1.42 fold enrichment (6-mer frequency, TF over GST control)"
same,binding signal,[3],"1.16 fold enrichment (6-mer frequency, TF over GST control)"
same,binding signal,[4],"1.3 fold enrichment (6-mer frequency, TF over GST control)"
same,binding signal,[5],"1.26 fold enrichment (6-mer frequency, TF over GST control)"
same,binding signal,[6],"1.29 fold enrichment (6-mer frequency, TF over GST control)"
same,binding signal,[7],"1.56 fold enrichment (6-mer frequency, TF over GST control)"
same,binding signal,[8],"1.24 fold enrichment (6-mer frequency, TF over GST control)"
same,binding signal,[9],"1.16 fold enrichment (6-mer frequency, TF over GST control)"
same,binding signal,[10],"1.23 fold enrichment (6-mer frequency, TF over GST control)"
